Reference: PubChem BioAssay (NCI)
Compounds without any hit were thinned out: in the full panel of roughly 79,000, 15% have a hit. Calls of active or inactive are those of the source. Rule as the data show it: active = growth inhibition above about 70%; inactive = the rest.

Experiments:
[1] = NCI Yeast Anticancer Drug Screen. Data for the wt1 strain (AID 149);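 also: 0% = growth of vehicle-treated wt1 cultures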; details: S. cerevisiae wt1 strain (SPY 50644) growth inhibition, active compounds read high
Outline: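 Yeast wt1 strain exposed to compounds; growth inhibition measured relative to vehicle-treated controls.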

[2] = NCI Yeast Anticancer Drug Screen. Data for the rad50EPP+ strain (AID 151);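 also: 0% = growth of vehicle-treated control cultures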; details: S. cerevisiae rad50 mutant strain, active compounds read high
Outline: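 Yeast strain carrying rad50 alteration (rad50EPP+) exposed to compounds; growth inhibition measured relative to vehicle-treated controls.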

[3] = NCI Yeast Anticancer Drug Screen. Data for the rad50 strain (AID 155);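 also: 0% = growth of vehicle-only cultures of the same strain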; details: S. cerevisiae rad50 strain growth inhibition, active compounds read high
Outline: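 Yeast carrying a defined DNA repair defect were exposed to test compounds, and growth was compared with vehicle-treated controls to give percent inhibition.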

[4] = NCI Yeast Anticancer Drug Screen. Data for the mec2-1 strain (AID 157); details: S. cerevisiae mec2-1 strain, active compounds read high
Outline: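 mec2-1 yeast strain, carrying an alteration in DNA damage repair or cell cycle control, was exposed to compounds; growth inhibition was measured relative to vehicle-treated controls.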

[5] = NCI Yeast Anticancer Drug Screen. Data for the rad14 strain (AID 159);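 also: 0% = growth of vehicle-treated control cultures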; details: S. cerevisiae rad14 strain growth inhibition, active compounds read high
Outline: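 Yeast cells carrying a defined DNA-repair defect were exposed to compounds, and growth inhibition was calculated relative to vehicle-treated control cultures.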

[6] = NCI Yeast Anticancer Drug Screen. Data for the sgs1 mgt1 strain (AID 161);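 also: 0% = growth of cultures given vehicle only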; details: S. cerevisiae sgs1 mgt1 strain, active compounds read high
Outline: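 This yeast growth screen uses a strain with defined DNA-repair lesions; compound-treated growth is compared with vehicle-treated growth.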

[7] = NCI Yeast Anticancer Drug Screen. Data for the CLN2oe strain (AID 163);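 also: 0% = growth of vehicle-only control cultures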; details: S. cerevisiae CLN2oe strain, active compounds read high
Outline: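 Yeast cells carrying a defined cell-cycle control alteration were exposed to test compounds. Growth inhibition was scored against vehicle-treated control cultures.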

[8] = NCI Yeast Anticancer Drug Screen. Data for the cln2 rad14 strain (AID 165);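 also: 0% = growth equal to vehicle treated cultures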; details: S. cerevisiae cln2 rad14 strain, active compounds read high
Outline: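 Yeast carrying cln2 and rad14 alterations (cell cycle control and DNA damage repair) were exposed to compounds. Growth inhibition was measured against vehicle-treated controls.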

[9] = NCI Yeast Anticancer Drug Screen. Data for the bub3 strain (AID 167); details: S. cerevisiae bub3 mutant strain, active compounds read high
Outline: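 Compounds were applied to a genetically altered yeast strain carrying a cell-cycle control defect. Growth inhibition was scored against vehicle-treated controls.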

[10] = NCI Yeast Anticancer Drug Screen. Data for the wt2 strain (AID 169);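 also: 0% = growth of vehicle-treated yeast cultures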; details: S. cerevisiae wt2 strain growth inhibition, active compounds read high
Outline: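 Yeast cells were exposed to test compounds, and growth inhibition was measured relative to vehicle-treated controls.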

[11] = NCI Yeast Anticancer Drug Screen. Data for the mlh1 strain (AID 171);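 also: 0% = growth of vehicle-treated control cultures of the same strain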; details: S. cerevisiae mlh1 strain growth inhibition, active compounds read high
Outline: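 Yeast carrying a defined genetic alteration in DNA damage repair or cell cycle control were exposed to test compounds. Growth inhibition was measured relative to vehicle-treated controls.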

[12] = NCI Yeast Anticancer Drug Screen. Data for the sgs1 strain (AID 173);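 also: 0% = growth of vehicle-only control cultures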; details: S. cerevisiae sgs1 mutant, active compounds read high
Outline: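 Yeast mutant strains carrying defined defects in DNA damage repair or cell cycle control were exposed to test compounds. Growth inhibition was scored against vehicle-treated controls.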

[13] = NCI Yeast Anticancer Drug Screen. Data for the mlh1 rad18 strain (AID 175); details: S. cerevisiae mlh1 rad18 strain growth inhibition, active compounds read high
Outline: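 Growth inhibition of the yeast strain was measured after compound exposure and expressed relative to vehicle-treated controls. The strain carries defined defects in DNA damage repair.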

[14] = NCI Yeast Anticancer Drug Screen. Data for the rad18 strain (AID 177); details: S. cerevisiae rad18 mutant growth inhibition, active compounds read high
Outline: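 Yeast carrying a defined DNA damage repair alteration were exposed to compounds. Growth inhibition was expressed relative to vehicle-treated controls.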

[15] = at 5.0 µM (retest, dose inferred, filed as 0.5)
[16] = at 50.0 µM (retest, dose inferred, filed as 5.0)

Measured: growth inhibition

O=C(Nn1c(-c2ccccc2)nc2ccccc2c1=O)c1ccc(Cl)cc1
active: [1]; at 100.0 µM 96% | [3]; at 33.0 µM 70% | [3]; at 100.0 µM 95% | [4]; at 100.0 µM 93% | [5]; at 33.0 µM 76% | [5]; at 100.0 µM 91% | [7]; at 100.0 µM 94% | [9]; at 11.0 µM 72% | [9]; at 33.0 µM 93% | [9]; at 100.0 µM 95% | [10]; at 100.0 µM 95% | [11]; at 100.0 µM 95% | [12]; at 33.0 µM 78% | [12]; at 100.0 µM 96% | [13]; at 50.0 µM 71.9% | [14]; at 33.0 µM 70% | [14]; at 100.0 µM 95%
inactive: [1]; at 1.2 µM 23% | [1]; at 3.7 µM 15% | [1]; at 11.0 µM 17% | [1]; at 33.0 µM 54% | [2]; at 1.2 µM -1% | [2]; at 3.7 µM -11% | [2]; at 11.0 µM -2% | [2]; at 33.0 µM 16% | [2]; at 100.0 µM 27% | [3]; at 1.2 µM 26% | [3]; at 3.7 µM 9% | [3]; [15] -24% | [3]; at 11.0 µM 31% | [3]; [16] 68% | [3]; at 50.0 µM 66.5% | [4]; at 1.2 µM -15% | [4]; at 3.7 µM -24% | [4]; [15] -3% | [4]; at 11.0 µM -1% | [4]; at 33.0 µM 28% | [4]; [16] 9% | [4]; at 50.0 µM 36.4% | [5]; at 1.2 µM -11% | [5]; at 3.7 µM -5% | [5]; at 11.0 µM -15% | [6]; [15] 0% | [6]; [16] 24% | [6]; at 50.0 µM 56.5% | [7]; at 1.2 µM 12% | [7]; at 3.7 µM -8% | [7]; at 11.0 µM -23% | [7]; at 33.0 µM 12% | [8]; [15] -20% | [8]; [16] 16% | [8]; at 50.0 µM 49.5% | [9]; at 1.2 µM 43% | [9]; at 3.7 µM 52% | [9]; [15] -19% | [9]; [16] 68% | [9]; at 50.0 µM 68.7% | [10]; at 1.2 µM 5% | [10]; at 3.7 µM 6% | [10]; at 11.0 µM 5% | [10]; at 33.0 µM 51% | [11]; at 1.2 µM 5% | [11]; at 3.7 µM 1% | [11]; at 11.0 µM 26% | [11]; at 33.0 µM 69% | [12]; at 1.2 µM 23% | [12]; at 3.7 µM 19% | [12]; at 11.0 µM 33% | [13]; [15] -46% | [13]; [16] 68% | [14]; at 1.2 µM -2% | [14]; at 3.7 µM -2% | [14]; at 11.0 µM 13%

CN(C)/N=N/c1nc[nH]c1C(N)=O
inactive: [1]; at 1.2 µM 0% | [1]; at 3.7 µM -1% | [1]; at 11.0 µM -3% | [1]; at 33.0 µM -1% | [2]; at 1.2 µM -3% | [2]; at 3.7 µM -2% | [2]; at 11.0 µM 0% | [2]; at 33.0 µM 8% | [2]; at 100.0 µM 32% | [3]; at 1.2 µM -2% | [3]; at 3.7 µM 0% | [3]; at 11.0 µM 7% | [3]; at 33.0 µM 20% | [4]; at 1.2 µM 0% | [4]; at 3.7 µM 0% | [4]; at 11.0 µM 1% | [4]; at 33.0 µM 5% | [5]; at 1.2 µM -2% | [5]; at 3.7 µM -2% | [5]; at 11.0 µM 0% | [5]; at 33.0 µM -1% | [7]; at 1.2 µM 1% | [7]; at 3.7 µM 2% | [7]; at 11.0 µM 0% | [7]; at 33.0 µM 0% | [9]; at 1.2 µM 2% | [9]; at 3.7 µM 1% | [9]; at 11.0 µM -2% | [9]; at 33.0 µM 46% | [10]; at 1.2 µM -5% | [10]; at 3.7 µM -1% | [10]; at 11.0 µM -2% | [10]; at 33.0 µM -2% | [11]; at 1.2 µM -2% | [11]; at 3.7 µM -2% | [11]; at 11.0 µM 0% | [11]; at 33.0 µM 0% | [12]; at 1.2 µM -1% | [12]; at 3.7 µM -2% | [12]; at 11.0 µM 1% | [12]; at 33.0 µM 6%
active: [1]; at 100.0 µM 88% | [3]; at 100.0 µM 97% | [4]; at 100.0 µM 98% | [5]; at 100.0 µM 98% | [7]; at 100.0 µM 99% | [9]; at 100.0 µM 96% | [10]; at 100.0 µM 98% | [11]; at 100.0 µM 97% | [12]; at 100.0 µM 98%

Cc1[nH]nc(C(F)(F)F)c1N=NN(C)C
inactive: [1]; at 1.2 µM -4% | [1]; at 3.7 µM 37% | [1]; at 11.0 µM 46% | [2]; at 1.2 µM 3% | [2]; at 3.7 µM 35% | [3]; at 1.2 µM 10% | [3]; at 3.7 µM 51% | [4]; at 1.2 µM 2% | [4]; at 3.7 µM 32% | [4]; at 11.0 µM 61% | [5]; at 1.2 µM 2% | [5]; at 3.7 µM 10% | [5]; at 11.0 µM 54% | [6]; at 50.0 µM 45% | [7]; at 1.2 µM -1% | [7]; at 3.7 µM 8% | [7]; at 11.0 µM 51% | [9]; at 1.2 µM -10% | [9]; at 3.7 µM -8% | [9]; [15] 30% | [9]; at 11.0 µM 45% | [10]; at 1.2 µM -1% | [10]; at 3.7 µM 49% | [10]; at 11.0 µM 51% | [11]; at 1.2 µM 4% | [11]; at 3.7 µM 48% | [11]; at 11.0 µM 52% | [12]; at 1.2 µM 12% | [12]; at 3.7 µM 48% | [13]; [15] 25% | [14]; at 1.2 µM 10% | [14]; at 3.7 µM 47%
active: [1]; at 33.0 µM 99% | [1]; at 100.0 µM 99% | [2]; at 11.0 µM 73% | [2]; at 33.0 µM 96% | [2]; at 100.0 µM 98% | [3]; [15] 91% | [3]; at 11.0 µM 87% | [3]; at 33.0 µM 99% | [3]; [16] 97% | [3]; at 50.0 µM 99.3% | [3]; at 100.0 µM 98% | [4]; [15] 96% | [4]; at 33.0 µM 99% | [4]; [16] 99% | [4]; at 50.0 µM 99.7% | [4]; at 100.0 µM 98% | [5]; at 33.0 µM 99% | [5]; at 100.0 µM 99% | [6]; [15] 78% | [6]; [16] 98% | [7]; at 33.0 µM 99% | [7]; at 100.0 µM 99% | [9]; at 33.0 µM 98% | [9]; [16] 98% | [9]; at 50.0 µM 99.5% | [9]; at 100.0 µM 98% | [10]; at 33.0 µM 99% | [10]; at 100.0 µM 99% | [11]; at 33.0 µM 99% | [11]; at 100.0 µM 99% | [12]; at 11.0 µM 75% | [12]; at 33.0 µM 99% | [12]; at 100.0 µM 99% | [13]; [16] 98% | [13]; at 50.0 µM 91.1% | [14]; at 11.0 µM 79% | [14]; at 33.0 µM 99% | [14]; at 100.0 µM 99%
